Assay outcomes as filed in PubChem BioAssay.
Compounds with a hit are over-represented: about 9.4% of the library has one in this group of screens.
AMA1-RON2 inh: inhibitors of Plasmodium falciparum AMA1-RON2 interaction. Potency, µM (top dose mostly 58.2 µM), for the others: at the top dose activity change, negative = inhibition, hits mostly inhibitors. AlphaScreen AMA1-biotinylated RON2 peptide binding. 360,000 compounds, 0.2% hits;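 note: 0% = vehicle wells and -100% = peptide control; nearly all actives have a fitted effect of over 45% in size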
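AMA1 (3D7) with his tag at 25 nM final met compounds first, then biotinylated RON2 peptide at 25 nM; detection used donor plus acceptor beads, 10 µg/mL apiece, read by AlphaScreen after 30 min at room temperature.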
Pf growth 48h: P. falciparum growth inhibition at 48 hours (one generation); 310,000 compounds, 5.9% hits; Potency, µM (doses to about 28.7 µM), for inactives: at the top dose activity change, negative = inhibition, usual class: inhibitors; P. falciparum luciferase growth in erythrocytes, 48 h; note: % is set by controls: 0 for no effect and ±100 for the full control effect
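Here the parasites carry a stable luciferase gene and grow inside erythrocytes in Albumax-based RPMI medium with compound for one erythrocytic cycle. Activity is scored as loss of luminescent signal.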
Pf growth 96h: P. falciparum growth inhibition at 96 hours. Potency, µM (highest dose often 28.7 µM), for the others: at the top dose activity change, negative = inhibition, most hits filed as inhibitors. AID 504834. P. falciparum luciferase reporter growth, 96 h. 320,000 compounds, 6.9% hits; note: % is set by controls: 0 for no effect and ±100 for the full control effect
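P. falciparum expressing integrated firefly luciferase, in erythrocytes at 2% hematocrit, 0.05% parasitemia, incubated with compounds 96 h at 37 C, 5% CO2. Growth inhibition read as loss of luminescence; two-generation exposure targets delayed-death apicoplast inhibitors.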
SARS PLP yeast: inhibitors of SARS-CoV papain-like protease in yeast. S. cerevisiae expressing SARS-CoV PLpro, growth rescue. Potency, µM (doses to about 32.9 µM), for the others: at the highest dose activity, positive = growth rescue, actives largely listed as activators. 330,000 compounds, 0.19% hits. AID 485353; calls by dose curve; note: 0% is about no effect; nearly all actives have a fitted effect of over 55% in size
The depositor's hits bear a star; i = inactive; ? = inconclusive; . = not tested or not shown; [ ] = dose if it differs, or a comment. Unless noted, calls come from the whole dose curve; as a rule, active = well fitted curve in the direction sought with a large enough effect; inconclusive = small, poorly fitted or top-dose-only effect, or another doubt; inactive = no such curve, though single readings can be large; an effect the other way counts as inactive or inconclusive. Potency is the fitted concentration of half-maximal effect.

SMILES	AMA1-RON2 inh	Pf growth 48h	Pf growth 96h	SARS PLP yeast
c1ccc(-c2ccccc2OCCCN2CCCCCC2)cc1	-5%	?	-25%	0%
O=C(CCOc1ccccc1)Nc1ccnn1C1CCN(Cc2ccccc2)CC1	0%	-11%	?	0%
C=CCN1CCN(C(=O)c2ccc(-c3ccccc3)cc2)CC1	5%	12%	1.3µM*	-1%
CCCCNc1c(C(=O)OCC)c(C)nc2c1cnn2CC	16%	?	15µM*	.
Cc1ccc(/C=N/NC(=O)c2ccccc2OCc2ccc(F)cc2)o1	29%	?	?	-46%
COc1cc(C(C(=O)NC2CCCCC2)N(C(=O)c2snc(C(N)=O)c2N)c2ccc(C)cc2)ccc1O (configuration not stated)	-5%	7.4µM*	0%	2%
CCC(OC(=O)C(NC(=O)c1ccccc1)c1ccccc1)C(=O)Nc1cc(C)on1 (configuration not stated)	13%	15%	7%	22µM*
COc1ccc(NC(=O)Nc2ccc3[nH]ccc3c2)cc1	0%	.	.	.
Cc1[nH]c2ccc(OC(F)(F)F)cc2c1CCNCc1cccc([N+](=O)[O-])c1	?	1.5µM*	156%	-4%
COc1ccc(C)cc1Nc1nc(N)c2cc(OC)c(OC)cc2n1	?	1µM*	2%	-1%
COCCCNC(=S)N1CCN(c2nc(-c3ccc(F)cc3)cs2)CC1	-20%	?	?	11%
CC(=NCCc1ccccc1)C1=C(O)C(c2ccccc2)OC1=O (configuration not stated)	15%	9%	29%	1%
c1ccc(C2CSc3ccccc3N2)cc1 (configuration not stated)	70%	152%	163%	-2%
CSCc1nnc(NC(=O)c2ccc(S(=O)(=O)N(C)C)cc2)o1	67%	?	-8%	-2%
O=[N+]([O-])c1ccc(C2CCCC/C2=N/OCc2ccc(F)cc2)c([N+](=O)[O-])c1 (configuration not stated)	?	12µM*	?	-7%
Cc1ccc(-n2nnnc2SCC(=O)Nc2cc(C)on2)c(C)c1	-11%	-1%	?	-1%
Cn1cccc1C(=O)OCC(=O)N1CCc2ccccc21	-7%	.	.	-3%
CSc1c(CC(=O)Nc2ccccc2Cl)n(Cc2ccccc2)c2ccccc12	9%	?	?	4%
CCCNS(=O)(=O)c1ccc(CCC(=O)Nc2cc(Cl)ccc2Oc2ccccc2)cc1	3%	13µM*	-4%	8%
COc1ccc(C(C(=O)NC2CCCC2)N(Cc2cccnc2)C(=O)c2snc(C(N)=O)c2N)cc1 (configuration not stated)	0%	12µM*	13µM*	1%
CC(C)(C#CC(=O)O)OOC(c1ccccc1)(c1ccccc1)c1ccccc1	-1%	12µM*	8.3µM*	-3%
Cc1ccc(S(=O)(=O)NCCCCC(NC(=O)OC(C)(C)C)C(=O)O)cc1 (configuration not stated) (tested in a mixture with another compound)	0%	-5%	.	2%
CC(C)(C)OC(=O)[C@H](Cc1ccccc1)NC(=O)c1nc[nH]c1C(=O)NC1CCN(C(=O)OC(C)(C)C)CC1	101%	4.7µM*	3.3µM*	0%
O=S(=O)(CCSc1ccccn1)c1nc2ccccc2s1	21%	?	1.7µM*	-26%
CCC(C)n1c(O)c(C=NCc2cccnc2)c(=O)[nH]c1=S (configuration not stated)	9%	1%	19%	0%
SMILES	AMA1-RON2 inh	Pf growth 48h	Pf growth 96h	SARS PLP yeast
CN(C)CCNC(=O)CNC(=S)N(CCCN1CCOCC1)Cc1cccs1	-5%	i	-18%	1%
Cc1ccc2[nH]c(=O)c(CN(CCO)Cc3nnnn3CCc3ccccc3)cc2c1	-3%	8%	8.3µM*	-5%
COc1cccc(C2(O)CCN(C(=O)Cc3cccnc3)CC2)c1	3%	2%	15%	-2%
COC(=O)c1cc(OC)c(OC)cc1NCC(=O)Nc1cccc(C(F)(F)F)c1	-10%	-5%	?	-16%
CC1=CC(C)(C)Nc2ccc(OC(=O)c3ccco3)cc21	-18%	12µM*	9.3µM*	-9%
CCOC(=O)N1CCC2(CC1)CC(=O)c1c(ccc3oc(C(=O)O)c(C)c13)O2	0%	-16%	.	3%
Cc1cc(C(=O)OC(C(=O)Nc2cccc(C(F)(F)F)c2)c2ccccc2)c(C)o1 (configuration not stated)	-4%[2.32 µM]	9.3µM*	5.2µM*	1%
CCCn1c(SCC(=O)c2ccc3c(c2)OCCO3)nnc1-c1ccco1	-10%	9%	.	4%
COc1ccc(/C=N\NC(=O)c2ccccc2F)cc1COc1ccc(F)cc1F	22%	?	?	19%
COc1cc(NC(=S)NCCN2CCOCC2)cc(OC)c1OC	0%	6%	7%	1%
CCc1nc2cccnc2n1-c1ccc(CC(=O)O)cc1	9%	-18%	10µM*	2%
CC1(C)C2CCC1(C)C(OCC[N+](C)(C)CC(=O)OC1CCCCC1)C2 (configuration not stated)	7%	1.5µM*	0.52µM*	-5%
O=C(C1CCCN(S(=O)(=O)c2cccc3cccnc23)C1)N1CCN(c2ccccc2F)CC1 (configuration not stated)	4%	.	15µM*	10%
c1ccc2c(c1)Sc1ccccc1N2CCN1CCCC1	.	17µM*	15µM*	.
COCCn1nnnc1C(C(C)C)N(Cc1ccccc1)Cc1cc2cc(OC)ccc2[nH]c1=O (configuration not stated)	-7%	8.3µM*	222%[5.75 µM]	4%
CCC(=O)NC(c1cc(Cl)c2cccnc2c1O)C(C)C (configuration not stated)	.	2.9µM*	13µM*	3%
C=CCOC(=O)C1=C[C@H](c2ccc(C(F)(F)F)cc2)[C@@H](CCCO)[C@H](OCC)O1	5%	?	9.3µM*	-1%
Cn1nc(C(=O)NCc2ccco2)c2ccccc2c1=O	0%	-3%	-1%	7%
COc1ccc(C2C3=C(CC(c4ccco4)CC3=O)Nc3ccccc3N2C(C)=O)cc1 (configuration not stated)	1%	-2%	-25%	0%
Cc1cc(C)c(S(=O)(=O)N/N=C/c2ccc3c(c2)OCO3)c(C)c1	-1%	-1%	-1%	-10%
Cc1cc(C(=O)COC(=O)c2ccc3c(c2)OCO3)c(C)n1CC1CCCO1 (configuration not stated)	2%	281%	331%	-1%
Cc1ccccc1-c1cc2c(c3c1ccn3C)C1CCC2O1 (configuration not stated)	-26%	.	.	.
CCCN(CCC)CCCNC(=O)c1cc2c(-c3ccc(OC)c(OC)c3)nn(C)c2s1	-1%	2.1µM*	1%	0%
